A selection: hits, their analogues and other compounds. The true share with any hit is near 6%.
PLK1 PBD inh: blocks phosphopeptide binding to human PLK1 polo-box domain | P53350 | Plk1 PBD binding of FITC phosphopeptide, fluorescence polarization | Potency, µM, without a hit: max response, negative = inhibition, hits mostly inhibitors | 2.8% of 360,000 active | AID 720504; note: series mostly up to about 57 µM; nearly all actives have a fitted effect of over 65% in size
Tau fibril ThT: tau fibrillization inhibition (ThT binding); recombinant tau K18 P301L, heparin-induced fibrillization, ThT fluorescence; Potency, µM (series often up to 57.4 µM), for inactives: at the top dose activity, negative = inhibition, actives largely listed as inhibitors; 2.1% of 270,000 active; AID 1460; note: nearly all actives have a fitted effect of over 55% in size
Target sequence (P10636 561-689 P618L limits assumed): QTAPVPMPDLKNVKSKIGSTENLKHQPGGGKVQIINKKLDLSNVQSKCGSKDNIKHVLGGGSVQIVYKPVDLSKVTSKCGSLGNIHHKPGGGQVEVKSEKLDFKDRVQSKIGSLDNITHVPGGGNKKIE
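Using a mix of unlabeled (15 uM) and Alexa 594-labeled (0.24 uM) tau K18 P301L, heparin-triggered fibrillization over 6 hr at 37 C was scored by ThT fluorescence.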
VDR inh: vitamin D3 receptor (human) inhibition. P11473. 0.93% of 400,000 active. VDR-SRC2-3 peptide fluorescence polarization, 2 h. AID 504847. Potency, µM, for the others: max response, negative = inhibition, actives largely listed as inhibitors
Target sequence (P11473 whole entry, looked up): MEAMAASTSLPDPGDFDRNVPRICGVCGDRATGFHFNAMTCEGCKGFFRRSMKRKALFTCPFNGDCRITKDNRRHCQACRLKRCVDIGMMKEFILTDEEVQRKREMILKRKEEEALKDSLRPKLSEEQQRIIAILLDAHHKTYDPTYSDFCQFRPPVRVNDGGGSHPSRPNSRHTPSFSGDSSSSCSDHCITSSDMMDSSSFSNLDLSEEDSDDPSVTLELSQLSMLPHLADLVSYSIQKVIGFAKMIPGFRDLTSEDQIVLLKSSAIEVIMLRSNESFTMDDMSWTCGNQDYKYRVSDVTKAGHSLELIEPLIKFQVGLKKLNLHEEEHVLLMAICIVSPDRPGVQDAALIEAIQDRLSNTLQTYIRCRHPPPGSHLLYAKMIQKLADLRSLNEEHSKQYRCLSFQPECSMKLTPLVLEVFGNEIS
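Compounds are added to VDR with labelled SRC2-3 coactivator peptide and held 2 h at room temperature. Inhibition of the VDR–peptide interaction is then read as a change in fluorescence polarization.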
Tau fluor cs: counter-screen for tau fibril formation inhibitors; Potency, µM (top dose mostly 57.7 µM), for the others: top-dose activity change, negative = decrease; tau K18 P301L Alexa594 fluorescence, heparin fibrillization; 0.93% of 280,000 active; note: nearly all actives have a fitted effect of over 55% in size
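Human tau K18 P301L (15 uM unlabeled, 0.24 uM Alexa 594-labeled) in 100 mM sodium acetate pH 7 with 20 uM heparin, 6 hr at 37 C. ThT 30 uM added, 1 hr ambient; Alexa 594 FP and total fluorescence read at 555/632 nm.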
Sfp inh: inhibitors of Bacillus subtilis Sfp phosphopantetheinyl transferase | Q9F4F7 | Biochemical Sfp PPTase activity, qHTS | Potency, µM, inactives show largest response in the series, negative = inhibition, actives largely listed as inhibitors | 3.5% of 310,000 active | AID 1490;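 note: the enzyme is Sfp with the accession as filed and its product quenches rhodamine fluorescence; 0% = enzyme reaction without inhibitor and -100% = no enzyme wells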
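Step 1, compound plus 15 nM Sfp-PPTase, 15 min, room temperature. Step 2, add rhodamine-CoA (5 uM) and BHQ-2-YbbR (12.5 uM). Step 3, read 525/598 nm fluorescence at 0 and 30 min.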
Tau FP inhib: tau fibrillization inhibition (FP); P10636; K18 P301L tau heparin fibrillization, Alexa594 FP, 6 h; Potency, µM (highest dose often 57.7 µM), inactives show at the top dose activity, negative = inhibition, usual class: inhibitors; 0.39% of 280,000 active; note: nearly all actives have a fitted effect of over 55% in size
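Human tau K18 […] P301L fragment, 15 uM unlabeled plus 0.24 uM Alexa 594-labeled tau (final), with compound and 20 uM heparin in 100 mM sodium acetate pH 7; 6 hr at 37 C, then Alexa 594 FP read.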
* hit, by the source's call; ? = inconclusive; · = no result given; [ ] = another dose, or the depositor's remark. Calls come from the whole dose curve; as a rule, active = well fitted curve in the direction sought with a large enough effect; inconclusive = small, poorly fitted or top-dose-only effect, or another doubt; inactive = no such curve, though single readings can be large; an effect the other way counts as inactive or inconclusive. Unless noted, % is set by controls: 0 for no effect and ±100 for the full control effect; potency is the fitted concentration of half-maximal effect.

SMILES	PLK1 PBD inh	Tau fibril ThT	VDR inh	Tau fluor cs	Sfp inh	Tau FP inhib
CCCC(=O)Nc1nnc2n1CCS2	·	-1.5%	-3.4%	-6.1%	·	-6.1%
CN(C)c1ccc(/C=C(\C#N)C(=O)c2ccccc2)cc1	54.8%	?	-12.7%	?	-5.1%	-10.4%
CN1C(=O)c2ccccc2C(O)c2ccccc21 (stereo not drawn)	-4.0%	·	-7.2%	·	·	·
CCc1nc(N2CCN(C(=O)c3ccco3)CC2)c(C#N)c2c1COC(C)(C)C2	-0.2%	·	1.6%	·	13.9%	·
C=CCn1c(SCc2ccc(C(=O)O)cc2)nc2sc(C)c(C)c2c1=O	?	-16.3%	?	-2.8%	-3.3%	0.4%
COc1ccccc1N1CCN(/N=C\c2ccc(C)o2)CC1	-6.3%	-9.9%	-6.7%	-7.9%	79.4µM*	5.7%
CC1CCN(CC(=O)Nc2ccccc2-c2ccccc2)CC1	-0.9%	2.0%	-0.9%	1.6%	9.5%	18.2%
O=c1[nH]c(/C=C\c2cccc(F)c2)nc(O)c1[N+](=O)[O-]	0.4%	·	39.8µM*	·	3.0%	·
COCc1cc(C)nc2sc(C(=O)Nc3ccccc3O)c(N)c12	·	?	3.2%	?	·	6.0%
Cc1nc(S/C(=C/c2ccc(-c3cccc(Cl)c3)o2)C(=O)O)n[nH]1	-19.0%	2.82µM*	-3.5%	-25.3%	44.7µM*	-3.9%
O=C(Nc1nnc(-c2ccncc2)s1)C1CCCO1 (stereo not drawn)	21.2µM*	-10.9%	-1.2%	-9.0%	-58.0%	-4.9%
CCN(CC)S(=O)(=O)c1cccc(C(=O)Nc2sc3c(c2C#N)CCC(C)C3)c1 (stereo not drawn)	·	-9.5%	5.4%	-28.5%	·	-7.4%
CCOc1ccc(NC(=O)CN(C)S(=O)(=O)c2ccc3[nH]c4c(c3c2)CCCC4)cc1	·	-16.3%	-7.9%	14.1µM*[quencher]	·	3.8%
Cc1cccc(CNC(=O)Cn2ccc3cc(S(=O)(=O)N4CCC(C)CC4)ccc32)c1	·	3.8%	14.7%	-9.7%	·	-10.6%
CC1(C)C(=O)C=C[C@@]2(C)C1C=C[C@@]1(C)C2CC[C@@]2(C)C(c3ccoc3)OC(=O)C3OC312 (stereo partly drawn)	·	?	3.55µM*	-16.7%	0.9%	?
Cc1ccc(C(c2nc3ccccc3[nH]2)n2c(-c3ccccc3)nc3ccccc32)cc1 (stereo not drawn)	-1.9%	·	·	·	·	·
Cn1ncc2c(N3CCN(c4ccc(Cl)c(Cl)c4)CC3)ncnc21	-8.0%	7.0%	-12.6%	10.6%	-15.6%	6.7%
Cc1cc(C)c2nc3s/c(=C/c4ccccc4)c(=O)n3c2c1	·	28.2µM*	·	-24.5%	8.91µM*	?
COCCn1ccc2c(OCC(=O)Nc3cccc(NC(C)=O)c3)cccc2c1=O	-7.8%	·	5.1%	·	·	·
CSc1ccc(/C=N/NC(=O)CNc2ccc3ccccc3c2)cc1	-2.6%	5.01µM*	2.6%	14.1µM*[quencher]	-2.5%	-3.1%
COc1ccc(N)c2c1C(=O)c1ccccc1C2=O	-0.7%	15.8µM*	?	-25.0%	-6.2%	?
CC(=O)/C=C1\C(=O)N(C)c2ccccc21	·	·	25.1µM*	·	·	·
Cn1cccc1/C=C1/SC(=S)N(CC(=O)O)C1=O	39.0%	15.8µM*	-5.8%	-11.5%	-8.1%	-2.9%
COC(=O)c1cccc(Cn2nc(C)c([N+](=O)[O-])c2C)c1	21.2µM*	-5.9%	-29.2%	-8.1%	6.8%	-1.4%
N#C/C(=C\c1ccc(-c2ccc(C(=O)O)cc2)o1)c1nc2ccccc2[nH]1	43.6%	?	13.4%	?	-12.1%	-7.0%
SMILES	PLK1 PBD inh	Tau fibril ThT	VDR inh	Tau fluor cs	Sfp inh	Tau FP inhib
Cc1cc2cc(C(c3nnnn3Cc3ccco3)N3CCc4ccccc43)c(=O)[nH]c2cc1C (stereo not drawn)	-20.7%	25.1µM*	-7.5%	-28.3%	10µM*	?
CCCn1c(SCC(=O)NC(=O)NCc2ccco2)n[nH]c1=O	·	-8.1%	·	-0.2%	22.4µM*	4.2%
CCN(CC)S(=O)(=O)c1ccc(/C=C/C(=O)O)cc1	-3.1%	2.2%	2.4%	0.1%	16.9%	2.0%
CCN(CC)CCC(=O)c1ccc(F)cc1	10.6µM*	?	-6.6%	-6.6%	-5.5%	3.6%
C=C(c1ccc(C(=O)O)cc1)c1cc2c(cc1C)C(C)(C)CCC2(C)C	·	·	?	·	-21.0%	·
COC(=O)c1ccc(NC(=S)N2CCN(C(=O)c3ccco3)CC2)cc1	18.9µM*	·	-4.2%	·	44.7µM*	·
O=C1c2ccccc2C(=O)N1c1ccc2ncccc2c1	·	·	-9.6%	·	·	·
CN(Cc1nccn1C)C(=O)c1cc(COc2cccc(C(F)(F)F)c2)on1	-11.9%	·	-7.9%	·	0.4%	·
COc1ccc(C(=O)Nc2nc(-c3ccccn3)cs2)cc1S(=O)(=O)N1CCOCC1	23.8µM*	·	?	·	·	·
Cc1ccc(C2CC(=O)C=C(NCC(C)C)C2)cc1 (stereo not drawn)	26.7µM*	-1.3%	?	-1.8%	13.9%	4.7%
Cc1ccc(S(=O)(=O)NC(=O)c2cc(C)n(-c3cc(S(=O)(=O)N4CCOCC4)ccc3N3CCCC3)c2C)cc1	29.9µM*	-15.4%	18.0%	-4.4%	?	2.3%
Cc1ccc(Cl)cc1NC(=O)Cn1c(SCC(=O)NCc2ccccc2)nc2ccccc21	·	-3.4%	2.6%	-17.7%	·	-13.7%
COCCNC(=O)C(=O)Nc1ccc2nc3n(c(=O)c2c1)CCCCC3	·	-7.6%	8.2%	-5.4%	·	-6.0%
COc1cccc(Cn2c(C(C)n3c(-c4cnccn4)nc4ccccc43)nc3ccccc32)c1 (stereo not drawn)	-11.2%	·	·	·	·	·
CCCC(=O)Nc1ccc(NC(=O)CCc2ccccc2)cn1	2.99µM*	?	-17.2%	-3.4%	9.6%	-3.2%
COc1cc(OC)c(NC(=O)N2CCc3cc(S(=O)(=O)N4CCC(C)CC4)ccc32)cc1Cl	·	0.8%	-6.9%	-7.1%	·	12.9%
Cc1ccc(C(C)C)c(OCC(=O)Nc2ccc(S(=O)(=O)Nc3onc(C)c3C)cc2)c1	·	-17.3%	-23.0%	-3.5%	·	5.2%
CCOc1ccccc1-n1c(N)c(C(N)=O)sc1=S	?	-0.1%	-14.6%	-7.4%	-17.6%	-1.9%
